30 compounds from PubChem BioAssay (NCATS) can be followed below.

Results filed as inconclusive are left out. Activity calls are given as the source filed them. The call rests on the fitted dose curve; in most records, active means well fitted inhibition curve with a large enough effect; inconclusive means small, poorly fitted or top-dose-only effect; inactive means flat fitted curve, though single readings scatter.

The test relates to HACAT. The test is described as follows: qHTS assay to identify novel small-molecules to repurpose for Merkel cell carcinoma treatment (AID 1296009). Further: nearly all actives have a fitted effect of over 60% in size. To be noted: MCC and control cell lines, CellTiter-Glo viability, 72 h; at 44.8 µM (top of the series) unless noted. The essentials: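 After compound transfer in DMSO, plates were kept 72 hr at 37 degree celsius. Luminescent ATP signal from CellTiter-Glo served as viability measure, normalized against DMSO and no-cell controls.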
(In general: qHTS replaces the single test concentration by a dilution series.)
For `COc1ccc(C2C(=O)c3ccccc3C2=O)cc1`, the outcome was inactive.
Turning to `Cc1c(N(C)CS(=O)(=O)O)c(=O)n(-c2ccccc2)n1C`, the result was inactive.
Consider `C[C@H](CCC(=O)O)[C@H]1CC[C@H]2[C@@H]3C(=O)C[C@@H]4CC(=O)CC[C@]4(C)[C@H]3CC(=O)[C@]12C`, for which the call was inactive.
With `Cc1cc(O)c(C(C)C)cc1Cl`, the call was inactive.
Take `O=C1c2ccccc2C(=O)C1c1ccccc1`: the compound was classed as inactive.
In the case of `Cc1ncc(CSSCc2cnc(C)c(O)c2CO)c(CO)c1O`, the result was inactive.
Turning to `NC[C@H]1O[C@H](O[C@H]2[C@H](O)[C@@H](O[C@H]3O[C@H](CO)[C@@H](O)[C@H](N)[C@H]3O)[C@H](N)C[C@@H]2N)[C@H](N)[C@@H](O)[C@@H]1O`, the outcome is “inactive [at 17.4 µM]”.
`Cc1ccc(Nc2c(F)cccc2Cl)c(CC(=O)O)c1`: the call was inactive.
The value for `CN1[C@@H]2CC[C@H]1CC(OC(=O)c1c[nH]c3ccccc13)C2` (stereo not given in full) was “inactive”; that for `CC(O)(P(=O)(O)O)P(=O)(O)O` was “inactive”.
As to `Cc1c(C(C)C)c(=O)n(-c2ccccc2)n1C`, the outcome was inactive.
Turning to `CCCCC(=O)O[C@]1(C(=O)CO)CC[C@H]2[C@@H]3CCC4=CC(=O)CC[C@]4(C)[C@H]3[C@@H](O)C[C@@]21C`, the result was inactive.
The value for `O=c1[nH]c(=O)n([C@H]2CCCO2)cc1F` was “inactive”; that for `COC(=O)CCc1ccc(OCC(O)CNC(C)C)cc1` (stereo not given) was “inactive”; that for `Cc1cc2c(cc1CC(=O)c1sccc1S(=O)(=O)Nc1onc(C)c1Cl)OCO2` was “inactive”.
Regarding `CC(C)(C)NC(=O)[C@@H]1CN(Cc2cccnc2)CCN1C[C@@H](O)C[C@@H](Cc1ccccc1)C(=O)N[C@H]1c2ccccc2C[C@H]1O`, the call was inactive.
Consider `CCCCS(=O)(=O)N[C@@H](Cc1ccc(OCCCCC2CCNCC2)cc1)C(=O)O`, for which the result was inactive.
As to `CN1CCN(C(c2ccccc2)c2ccccc2)CC1`, the compound was called inactive.
The result for `O=C(O)CNC(=O)c1ccccc1` reads “inactive”.
Regarding `COC(=O)[C@@H]1CC2=CC(=O)CC[C@]2(C)[C@@]23O[C@@H]2C[C@@]2(C)[C@@H](CC[C@@]24CCC(=O)O4)[C@H]13`, the compound was classed as inactive.
The value for `NC(CS)C(=O)O` (stereo not given) was “inactive”; that for `CN(C)CCOc1ccccc1Cc1ccccc1` was “inactive”; that for `CCOC(=O)OC(C)OC1=C(C(=O)Nc2ccccn2)N(C)S(=O)(=O)c2ccccc21` (stereo not given) was “inactive”.
Turning to `N[C@H](Cc1c[nH]c2ccccc12)C(=O)O`, the compound was called inactive.
The value for `C[C@H](O)C(=O)Nc1c(I)c(C(=O)NC(CO)CO)c(I)c(C(=O)NC(CO)CO)c1I` was “inactive”; that for `CC(C)COC(=O)c1ccc(N)cc1` was “inactive”.
Take `Cc1ccc(C(=O)C(C)CN2CCCCC2)cc1` (stereo not given): the outcome was “inactive; activator”.
For `CC1(C)O[C@@H]2[C@@H](CO[C@@]3(COS(N)(=O)=O)OC(C)(C)O[C@@H]23)O1`, the compound was called inactive.
Regarding `CCN(CCCCOC(=O)c1ccc(OC)c(OC)c1)C(C)Cc1ccc(OC)cc1` (stereo not given), the compound was called inactive.
The value for `CN=C(NC#N)Nc1ccc(C2=NNC(=O)CC2C)cc1` (stereo not given) was “inactive”.
